Experimental data taken from PubChem BioAssay (EPA / NIEHS).
The source made the active and inactive calls. How the source made its calls: active means hit-call score of the fitted dose curve at least 0.9, where 1 is the maximum; inactive means score below 0.9.

Key:
[1] = read-out: Thrombomodulin, THBD (gene 7056); experiment: BSK_CASM3C_Thrombomodulin: BioMAP Diversity Plus: CASM3C Assay for Thrombomodulin Biomarker Activity (AID 2283051); details: primary human coronary artery smooth muscle cells; actives raise or lower the signal;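 further: thrombomodulin protein level measured by ELISA 24 h after dosing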
[2] = read-out: Tissue Factor, F3 (gene 2152); experiment: BSK_CASM3C_TissueFactor: BioMAP Diversity Plus: CASM3C Assay for Tissue Factor Biomarker Activity (AID 2283052); details: primary human coronary artery smooth muscle cells; actives raise or lower the signal;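 further: cell surface tissue factor protein level read by ELISA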
[3] = read-out: Interferon-gamma inducible Protein 10 (IP10), CXCL10 (gene 3627); experiment: BSK_hDFCGF_IP10: BioMAP Diversity Plus: hDFCGF Assay for Interferon-gamma inducible Protein 10 (IP10) Biomarker Activity (AID 2283053); details: primary human foreskin fibroblasts; actives raise or lower the signal
Outline: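 Primary foreskin fibroblasts, human; 24 h compound exposure; IP-10 by ELISA; bidirectional fit vs DMSO.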

[4] = read-out: Urokinase-type plasminogen activator receptor (uPAR), PLAUR (gene 5329); experiment: BSK_CASM3C_uPAR: BioMAP Diversity Plus: CASM3C Assay for Urokinase-type plasminogen activator receptor (uPAR) Biomarker Activity (AID 2283054); details: primary human coronary artery smooth muscle cells; actives raise or lower the signal;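 further: cell-surface uPAR protein level quantified by ELISA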
[5] = read-out: Vascular cell adhesion molecule 1 (VCAM1), VCAM1 (gene 7412); experiment: BSK_CASM3C_VCAM1: BioMAP Diversity Plus: CASM3C Assay for Vascular cell adhesion molecule 1 (VCAM1) Biomarker Activity (AID 2283055); details: primary human coronary artery smooth muscle cells; actives raise or lower the signal;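 further: VCAM-1 protein level quantified by ELISA on the cells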
[6] = read-out: Epidermal growth factor receptor (EGFR), EGFR (gene 1956); experiment: BSK_hDFCGF_EGFR: BioMAP Diversity Plus: hDFCGF Assay for Epidermal growth factor receptor (EGFR) Biomarker Activity (AID 2283057); details: primary human foreskin fibroblasts; actives raise or lower the signal
Outline: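 hDFCGF system, primary human foreskin fibroblasts; compound 24 h; EGFR measured by ELISA; DMSO = negative control/baseline; bidirectional fitting.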

[7] = read-out: Interleukin-8 (IL8), CXCL8 (gene 3576); experiment: BSK_hDFCGF_IL8: BioMAP Diversity Plus: hDFCGF Assay for Interleukin-8 (IL8) Biomarker Activity (AID 2283058); details: primary human foreskin fibroblasts; actives raise or lower the signal
Outline: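 IL-8 levels from compound-treated primary human fibroblasts were read by ELISA at 24 h, with DMSO serving as baseline for bidirectional fitting.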

[8] = BSK_hDFCGF_Proliferation: Cell Proliferation Assessment in the BioMAP Diversity Plus: hDFCGF Assay (AID 2283059); details: primary human foreskin fibroblasts;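 further: curves fitted for both rise and fall of signal versus DMSO baseline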
Outline: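 Steps: dose primary human dermal fibroblasts (foreskin); […] fix in 10% TCA; stain with 0.1% SRB; read 560 nm; fit gain or loss of signal against DMSO.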

[9] = read-out: Macrophage colony-stimulating factor (MCSF), CSF1 (gene 1435); experiment: BSK_hDFCGF_MCSF: BioMAP Diversity Plus: hDFCGF Assay for Macrophage colony-stimulating factor (MCSF) Biomarker Activity (AID 2283060); details: primary human foreskin fibroblasts; actives raise or lower the signal
Outline: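 M-CSF levels, determined by ELISA, are taken at 24 h after dosing human skin fibroblasts. Responses in either direction are fitted with DMSO serving as the baseline.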

SMILES	outcome [1]	outcome [2]	outcome [3]	outcome [4]	outcome [5]	outcome [6]	outcome [7]	AC50 [8]	outcome [9]	AC50 [1]	AC50 [9]	outcome [8]	AC50 [5]	AC50 [4]	AC50 [2]	AC50 [3]	AC50 [6]	AC50 [7]
O=[N+]([O-])c1cc(C(F)(F)F)ccc1Cl	inactive	inactive	inactive	inactive	inactive	inactive	inactive	0.0171 µM (active)	inactive									
c1ccc2sc(SN(C3CCCCC3)C3CCCCC3)nc2c1		inactive	inactive	inactive	inactive	inactive	inactive	2.77 µM (active)		3 µM (active)	0.951 µM (active)							
O=C=NC1CCC(CC2CCC(N=C=O)CC2)CC1 (centres undefined)	inactive	inactive	inactive	inactive	inactive	inactive	inactive	28.5 µM (active)			4.84 µM (active)							
O=P(c1ccccc1)(c1ccccc1)c1ccccc1	inactive	inactive	inactive	inactive	inactive	inactive	inactive		inactive			inactive						
CC(=O)O[C@]1(C(C)=O)CC[C@H]2[C@@H]3C[C@H](C)C4=CC(=O)CC[C@]4(C)[C@H]3CC[C@@]21C	inactive	inactive	inactive	inactive	inactive	inactive	inactive	0.0802 µM (active)	inactive									
C#C[C@]1(O)CC[C@H]2[C@@H]3CCC4=Cc5oncc5C[C@]4(C)[C@H]3CC[C@@]21C	inactive	inactive	inactive	inactive		inactive	inactive		inactive			inactive	25 µM (active)					
CC(=O)Nc1ccccc1O	inactive	inactive	inactive		inactive	inactive	inactive		inactive			inactive		0.124 µM (active)				
CC(C)Oc1ccccc1O	inactive	inactive	inactive	inactive	inactive	inactive	inactive	20 µM (active)	inactive									
CCc1c(C)cc(N)c(CC)c1N	inactive	inactive	inactive	inactive	inactive	inactive	inactive		inactive			inactive						
CNC[C@H](O)c1cccc(O)c1	inactive	inactive	inactive	inactive	inactive	inactive	inactive		inactive			inactive						
O=C1CCCCCCCCCCCCCCO1			inactive			inactive	inactive	2.99 µM (active)		27.8 µM (active)	9.4 µM (active)		28 µM (active)	31.9 µM (active)	28.7 µM (active)			
CCCCCCCCCCCCCCCCCC(=O)OCC(CC)CCCC (centres undefined)	inactive	inactive	inactive	inactive	inactive	inactive	inactive		inactive			inactive						
NCCNCCN	inactive	inactive	inactive	inactive	inactive	inactive	inactive		inactive			inactive						
OC[C@H]1O[C@H](O[C@]2(CCl)O[C@H](CCl)[C@@H](O)[C@@H]2O)[C@H](O)[C@@H](O)[C@H]1Cl	inactive	inactive	inactive	inactive	inactive	inactive	inactive		inactive			inactive						
Cc1ccc2n[nH]nc2c1	inactive	inactive	inactive	inactive	inactive	inactive	inactive		inactive			inactive						
O=C1OC2(c3cc(Br)c(O)c(Br)c3Oc3c2cc(Br)c(O)c3Br)c2c(Cl)c(Cl)c(Cl)c(Cl)c21	inactive	inactive		inactive				4.03 µM (active)			1.56 µM (active)		9.53 µM (active)			20.8 µM (active)	1.96 µM (active)	22 µM (active)
C=C(C)C(=O)O[C@H]1C[C@@H]2CC[C@@]1(C)C2(C)C	inactive							13.1 µM (active)			28.4 µM (active)		12.1 µM (active)	9.04 µM (active)	9.73 µM (active)	35.2 µM (active)	29.4 µM (active)	35.3 µM (active)
CCCCC(CC)COC(=O)/C=C\C(=O)OCC(CC)CCCC (centres undefined)	inactive	inactive	inactive	inactive		inactive	inactive	10.5 µM (active)	inactive				20 µM (active)					
CCC(=O)OCc1ccccc1	inactive	inactive	inactive	inactive	inactive	inactive	inactive		inactive			inactive						
O=C(O)c1cn(-c2ccc(F)cc2)c2cc(N3CCNCC3)c(F)cc2c1=O	inactive	inactive	inactive	inactive	inactive	inactive	inactive		inactive			inactive						
CC(C)c1ccc(C(C)C)cc1	inactive		inactive			inactive	inactive	33.4 µM (active)	inactive				32.6 µM (active)	20 µM (active)	35.5 µM (active)			
Cc1ccc(Nc2ccc(O)c3c2C(=O)c2ccccc2C3=O)cc1	inactive	inactive	inactive	inactive	inactive	inactive	inactive	2.4 µM (active)	inactive									
COC(=O)c1ccc(C)cc1	inactive	inactive	inactive	inactive	inactive	inactive	inactive		inactive			inactive						
CC1COc2ccccc2N1C(=O)C(Cl)Cl (centres undefined)	inactive		inactive			inactive	inactive	8.61 µM (active)	inactive				10.2 µM (active)	7.08 µM (active)	4.8 µM (active)			
C=C[Si](OCC)(OCC)OCC	inactive	inactive	inactive	inactive	inactive	inactive	inactive	29.2 µM (active)	inactive									
CC(=O)OCCC(C)CC(C)(C)C (centres undefined)	inactive	inactive	inactive	inactive	inactive	inactive	inactive		inactive			inactive						
